Measurements reported in PubChem BioAssay (NCATS).
Where “and” joins values, the source holds several entries; their conditions need not be identical. Equal entries are not always repeated. Records with an inconclusive call do not appear. Calls of active or inactive are those of the source. Unless noted, calls come from the whole dose curve; as a rule, active = well fitted curve in the direction sought with a large enough effect; inconclusive = small, poorly fitted or top-dose-only effect, or another doubt; inactive = no such curve, though single readings can be large; an effect the other way counts as inactive or inconclusive.

Assays:
Es-2 = assay: Primary qHTS to identify gynecologic anti-cancer compounds using libraries of approved drugs and bioactive compounds (AID 1345084); details: Gynecologic cancer cell panel viability, ATPlite luminescence, 48 h; series mostly up to 57.5 µM; note: % is set by controls: 0 for no effect and ±100 for the full control effect; nearly all actives have a fitted effect of over 55% in size
Procedure, shortened: (§1)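 ATP-based viability (ATPlite), 1,000 cells/well, 16 h pre-incubation, 48 h compound at 37 C, 5% CO2, 15 min RT before read.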

HeLa = assay: as above; details: Gynecologic cancer cell panel viability, ATPlite luminescence, 48 h; series mostly up to 57.5 µM
Procedure, shortened: as §1

Hek293T = assay: as above; details: Gynecologic cancer cell panel viability, ATPlite luminescence, 48 h, control line for the selectivity index; series mostly up to 57.5 µM
Procedure, shortened: as §1

JEG-3 = assay: as above; details: Gynecologic cancer cell panel viability, ATPlite luminescence, 48 h; series mostly up to 57.5 µM
Procedure, shortened: as §1

OV90 = assay: as above; details: Gynecologic cancer cell panel viability, ATPlite luminescence, 48 h; series mostly up to 57.5 µM
Procedure, shortened: as §1

PA-1 = assay: as above; details: Gynecologic cancer cell panel viability, ATPlite luminescence, 48 h; series mostly up to 57.5 µM
Procedure, shortened: as §1

SKOV3 = assay: as above; details: Gynecologic cancer cell panel viability, ATPlite luminescence, 48 h; series mostly up to 57.5 µM
Procedure, shortened: as §1

Tov-21-G = assay: as above; details: Gynecologic cancer cell panel viability, ATPlite luminescence, 48 h; series mostly up to 57.5 µM
Procedure, shortened: as §1

Tov112D = assay: as above; details: Gynecologic cancer cell panel viability, ATPlite luminescence, 48 h; series mostly up to 57.5 µM
Procedure, shortened: as §1

[1] = Drug repurposing screens with cells derived from glioblastoma tumor samples (AID 1345199); details: GBM patient neurospheres viability, ATP luminescence, 48 h; note: nearly all actives have a fitted effect of over 40% in size; note: potency is the fitted concentration of half-maximal effect; for activity, negative = cell killing: % is set by controls: 0 for no effect and ±100 for the full control effect
Procedure, shortened: (§2)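 Primary testing used CD133+ neurospheres from four GBM patients, seven concentrations, 48 h exposure and ATP-based viability; confirmation added three slower-growing patient lines.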

astro = assay: as above; details: viability, ATP luminescence, 48 h; series mostly up to 45.9 µM
Procedure, shortened: as §2

[2] = qHTS assay to identify inhibitors of the type 1 interferon - major histocompatibility complex class I in skeletal muscle: Counter screen cell viability and HiBit confirmation (AID 1347412); details: iHSKM muscle cells + IFN-b, HiBiT or CellTiter-Glo, 24 h; Viability; at 45.9 µM (top of the series); note: % is set by controls: 0 for no effect and ±100 for the full control effect; nearly all actives have a fitted effect of over 60% in size
Procedure, shortened: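 Myoblasts (C25cl48, HLA-B HiBiT) seeded in medium without dexamethasone, IFN-b 4 ng/ml added except unstimulated columns; 1 hr later compounds pinned (12-pt 1:3, top 46 uM final). Incubated 24 hrs, lysed 10 min, luminescence measured.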

[3] = target: Nuclear receptor subfamily 1 group I member 2 (Rattus norvegicus) (UniProt Q9R1A7); assay: qHTS assay for small molecule activators of the rat pregnane X receptor (rPXR) signaling pathway (AID 651751; call rule not given here; note: 0% is about no effect); details: rPXR reporter cells, luciferase (One-Glo), 24 h
[4] = at 45.9 µM (top of the series), tumour line B
[5] = at 45.9 µM (top of the series), tumour line D
[6] = at 46.1 µM (top of the series), tumour line C
[7] = at 20 µM (top of the series), tumour line C
[8] = at 21.2 µM (top of the series), tumour line B
[9] = at 21.2 µM (top of the series), tumour line D
[10] = at 21.3 µM (top of the series), tumour line A
[11] = at 46 µM (top of the series), tumour line A

Chain of Nuclear receptor subfamily 1 group I member 2 (Rattus norvegicus) (Q9R1A7 whole entry, looked up): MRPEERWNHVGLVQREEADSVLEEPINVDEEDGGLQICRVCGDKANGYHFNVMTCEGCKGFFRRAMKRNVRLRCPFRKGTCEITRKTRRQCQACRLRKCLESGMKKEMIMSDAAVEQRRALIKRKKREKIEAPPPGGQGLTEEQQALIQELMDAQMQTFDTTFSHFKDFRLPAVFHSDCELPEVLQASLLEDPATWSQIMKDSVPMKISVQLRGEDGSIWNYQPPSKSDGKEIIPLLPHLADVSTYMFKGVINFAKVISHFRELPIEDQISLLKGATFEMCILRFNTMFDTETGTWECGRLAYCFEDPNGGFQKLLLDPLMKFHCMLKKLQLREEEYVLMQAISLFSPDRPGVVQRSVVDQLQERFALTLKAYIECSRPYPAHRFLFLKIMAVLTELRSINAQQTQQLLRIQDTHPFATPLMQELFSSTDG

C[C@]12C=CC(=O)C=C1CC[C@@H]1[C@@H]2C(=O)C[C@@]2(C)[C@H]1CC[C@]2(O)C(=O)CO
inactive: Potency (Es-2) | Potency (HeLa) | Potency (Hek293T) | Potency (JEG-3) | Potency (OV90) | Potency (PA-1) | Potency (SKOV3) | Potency (Tov-21-G) | Potency (Tov112D) | activity, negative = cell killing [1, 4] -6.23% | activity, negative = cell killing [1, 5] 5.45% | activity, negative = cell killing [1, 6] -7.06%

COc1ccc2c(c1)c(CC(=O)OCC(=O)O)c(C)n2C(=O)c1ccc(Cl)cc1
inactive: Potency (Es-2) | Potency (HeLa) | Potency (Hek293T) | Potency (JEG-3) | Potency (OV90) | Potency (PA-1) | Potency (SKOV3) | Potency (Tov-21-G) | Potency (Tov112D) | activity, negative = cell killing [1, 4] -1.02% | activity, negative = cell killing [1, 5] -7.57% | activity, negative = cell killing [1, 6] 8.41%

COc1cnc(NS(=O)(=O)c2ccc(N)cc2)nc1
inactive: Potency (Es-2) | Potency (HeLa) | Potency (Hek293T) | Potency (JEG-3) | Potency (OV90) | Potency (PA-1) | Potency (SKOV3) | Potency (Tov-21-G) | Potency (Tov112D) | activity, negative = cell killing [1, 7] -10.8% | activity, negative = cell killing [1, 8] -19.1% | activity, negative = cell killing [1, 9] -2.41% | activity, negative = cell killing [1, 10] -32% | Potency (astro)

COc1cc2ncnc(Nc3cccc(Cl)c3)c2cc1OC
inactive: Potency (Es-2) | Potency (HeLa) | Potency (Hek293T) | Potency (JEG-3) | Potency (OV90) | Potency (PA-1) | Potency (Tov-21-G) | Potency (Tov112D) | activity change, negative = inhibition [2] -9.03%

COc1cc(NS(=O)(=O)c2ccc(N)cc2)nc(OC)n1
inactive: Potency (Es-2) | Potency (HeLa) | Potency (Hek293T) | Potency (JEG-3) | Potency (PA-1) | Potency (SKOV3) | Potency (Tov-21-G) | Potency (Tov112D) | activity, negative = cell killing [1, 7] -7.42% | activity, negative = cell killing [1, 8] -12.9% | activity, negative = cell killing [1, 9] -12.1% | activity, negative = cell killing [1, 10] -9.97% | Potency (astro)

CN(CCOc1ccc(CC2SC(=O)NC2=O)cc1)c1ccccn1 (stereo not drawn)
inactive: Potency (Es-2) | Potency (HeLa) | Potency (Hek293T) | Potency (JEG-3) | Potency (PA-1) | Potency (SKOV3) | Potency (Tov-21-G) | Potency (Tov112D) | activity, negative = cell killing [1, 4] -18.3% | activity, negative = cell killing [1, 5] -26.6% | activity, negative = cell killing [1, 11] -36.2% | activity, negative = cell killing [1, 6] 15.3% | Potency (astro)

Cc1onc(-c2ccccc2Cl)c1C(=O)N[C@@H]1C(=O)N2[C@@H]1SC(C)(C)[C@@H]2C(=O)O
inactive: Potency (Es-2) | Potency (HeLa) | Potency (Hek293T) | Potency (JEG-3) | Potency (OV90) | Potency (PA-1) | Potency (SKOV3) | Potency (Tov-21-G) | Potency (Tov112D) | activity, negative = cell killing [1, 7] 1.94% | activity, negative = cell killing [1, 8] -1.92% | activity, negative = cell killing [1, 9] -24.2% | Potency (astro)

CCc1cc(C(N)=S)ccn1
inactive: Potency (Es-2) | Potency (HeLa) | Potency (Hek293T) | Potency (OV90) | Potency (PA-1) | Potency (SKOV3) | Potency (Tov-21-G) | Potency (Tov112D) | activity, negative = cell killing [1, 4] -9.3% | activity, negative = cell killing [1, 5] -29.7% | activity, negative = cell killing [1, 6] -26.9% | Potency (astro) | max response [3] 7.13% and -2.63%

CC1=NN(c2ccccc2)C(=O)C1
inactive: Potency (Es-2) | Potency (HeLa) | Potency (Hek293T) | Potency (JEG-3) | Potency (OV90) | Potency (PA-1) | Potency (SKOV3) | Potency (Tov-21-G) | Potency (Tov112D) | activity, negative = cell killing [1, 4] -3.42% | activity, negative = cell killing [1, 5] -8.39% | activity, negative = cell killing [1, 11] -29.7% | activity, negative = cell killing [1, 6] -6.42% | Potency (astro) | max response [3] 3.89% and 0.779%

CNS(=O)(=O)CCc1ccc2[nH]cc(C3CCN(C)CC3)c2c1
inactive: Potency (Es-2) | Potency (HeLa) | Potency (Hek293T) | Potency (JEG-3) | Potency (OV90) | Potency (PA-1) | Potency (SKOV3) | Potency (Tov-21-G) | Potency (Tov112D) | activity, negative = cell killing [1, 4] -8.38% | activity, negative = cell killing [1, 5] 2.37% | activity, negative = cell killing [1, 6] 9.59% | Potency (astro)

CC1(C)[C@H](C(=O)O)N2C(=O)C[C@H]2S1(=O)=O
inactive: Potency (Es-2) | Potency (HeLa) | Potency (Hek293T) | Potency (JEG-3) | Potency (OV90) | Potency (PA-1) | Potency (SKOV3) | Potency (Tov-21-G) | Potency (Tov112D) | activity, negative = cell killing [1, 4] 1.79% | activity, negative = cell killing [1, 5] -3.83% | activity, negative = cell killing [1, 11] -4.41% | activity, negative = cell killing [1, 6] 9.89% | Potency (astro)

Clc1ccccc1CN1CCc2sccc2C1
inactive: Potency (Es-2) | Potency (HeLa) | Potency (Hek293T) | Potency (JEG-3) | Potency (OV90) | Potency (SKOV3) | Potency (Tov-21-G) | Potency (Tov112D) | activity, negative = cell killing [1, 4] -14.5% | activity, negative = cell killing [1, 5] -10.5% | activity, negative = cell killing [1, 6] 4.64% | Potency (astro)

S=P(N1CC1)(N1CC1)N1CC1
inactive: Potency (Es-2) | Potency (HeLa) | Potency (Hek293T) | Potency (JEG-3) | Potency (PA-1) | Potency (SKOV3) | Potency (Tov-21-G) | Potency (Tov112D) | activity, negative = cell killing [1, 4] -13.6% | activity, negative = cell killing [1, 5] -2.85% | activity, negative = cell killing [1, 6] -0.68% | activity, negative = cell killing ([1]; at 91.6 µM (top of the series), tumour line B) -15.1% | activity, negative = cell killing ([1]; at 91.6 µM (top of the series), tumour line D) -14.2% | activity, negative = cell killing ([1]; at 99.2 µM (top of the series), tumour line C) -13% | Potency (astro) | max response [3] 2.63%

CCOc1cc(N)c(Cl)cc1C(=O)NCC1CN(Cc2ccc(F)cc2)CCO1 (stereo not drawn)
active: Potency ([1]; tumour line A) 11.2 µM
inactive: Potency (Es-2) | Potency (HeLa) | Potency (Hek293T) | Potency (JEG-3) | Potency (SKOV3) | Potency (Tov-21-G) | Potency (Tov112D) | activity, negative = cell killing [1, 4] -18.6% | activity, negative = cell killing [1, 6] 4.16% | Potency (astro)

CNNCc1ccc(C(=O)NC(C)C)cc1
inactive: Potency (Es-2) | Potency (HeLa) | Potency (Hek293T) | Potency (JEG-3) | Potency (OV90) | Potency (PA-1) | Potency (SKOV3) | Potency (Tov-21-G) | Potency (Tov112D) | activity, negative = cell killing [1, 4] -4.85% | activity, negative = cell killing [1, 5] -17.7% | activity, negative = cell killing [1, 6] -14.6% | Potency (astro)
